# Records with an inconclusive call do not appear. The source made the active and inactive calls. Rule for the calls, unless noted: active = hit-call score of the fitted dose curve at least 0.9, where 1 is the maximum; inactive = score below 0.9.
# Assays:
# [1] = ATG_M_06_TRANS: Attagene TRANS-FACTORIAL HepG2 Assay for M06 Transcription Factor (Internal Marker) (AID 2282983; active = hit-call score of the fitted dose curve at least 0.9, where 1 is the maximum;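 note: reporter transcript level by RT-PCR then capillary electrophoresis fluorescence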); details: HepG2 Attagene TRANS M06 internal marker reporter
# Method in brief: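 After a 24 h chemical treatment of transfected HepG2, RNA underwent DNase I treatment, reverse transcription and reporter-specific PCR; labelled, HpaI-digested products were sized by capillary electrophoresis. Signal increase relative to DMSO defined activity.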
# [2] = target: Nuclear receptor subfamily 4 group A member 2 (Homo sapiens) (UniProt P43354); assay: ATG_NURR1_TRANS: Attagene TRANS-FACTORIAL HepG2 Assay for human Nuclear Receptor Related Protein 1 (NURR1) (AID 2282985; active = hit-call score of the fitted dose curve at least 0.9, where 1 is the maximum); details: HepG2 Attagene TRANS reporter, mRNA readout
# Method in brief: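 Transient transfection of HepG2, human liver cells, with multiple GAL4-UAS reporter transcription units. Cells dosed 24 h, RNA isolated, reverse-transcribed, PCR-amplified, FAM-labelled, HpaI-digested, sized by capillary electrophoresis. DMSO served as negative control.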
# [3] = target: Transcriptional activator Myb (Homo sapiens) (UniProt P10242); assay: ATG_Myb_CIS: Attagene CIS-FACTORIAL HepG2 Assay for human Myeloblastosis (Myb) Proto-Oncogene Transcription Factor (AID 2282986); details: HepG2 Attagene CIS-FACTORIAL Myb reporter transcription; actives raise or lower the signal
# Method in brief: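 Using HepG2 liver cells bearing transiently transfected cis-promoter reporter constructs, the assay measures induction or loss of reporter mRNA after 24 hours of dosing. Detection used fluorescently labeled RT-PCR products separated by capillary electrophoresis.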
# [4] = target: Nuclear respiratory factor 1 (Homo sapiens) (UniProt Q16656); assay: ATG_NRF1_CIS: Attagene CIS-FACTORIAL HepG2 Assay for human Nuclear Respiratory Factor 1 (NRF1) Orphan Gene (AID 2282987); details: HepG2 NRF1 cis-element reporter, Attagene multiplex; actives raise or lower the signal
# Method in brief: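 Reporter mRNA induction or loss in HepG2 cells after 24 h dosing; cis-regulated reporter constructs report endogenous transcription-factor activity. Quantified by RT-PCR/capillary electrophoresis fluorescence, DMSO-referenced.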
# [5] = ATG_NFI_CIS: Attagene CIS-FACTORIAL HepG2 Assay for human Nuclear Factor I (NFI) (AID 2282989); details: HepG2 cis-regulatory reporter, NFI response element transcription; actives raise or lower the signal
# Method in brief: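 HepG2, transient MRTU, 24 h exposure; RNA→cDNA→PCR→FAM label→HpaI→CE fluorescence. Bidirectional fit, DMSO = baseline.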
# [6] = target: Myc proto-oncogene protein (Homo sapiens) (UniProt P01106); assay: ATG_Myc_CIS: Attagene CIS-FACTORIAL HepG2 Assay for human Myelocytomatosis (Myc) Proto-Oncogene Transcription Factor (AID 2282990); details: HepG2, Attagene cis-reporter transcription factor activity; actives raise or lower the signal
# Method in brief: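 Cells of the HepG2 human liver line bear multiple cis-driven reporter transcription units. Reporter mRNA after 24 h exposure is reverse-transcribed, amplified, labelled and resolved by capillary electrophoresis, with gain- or loss-of-signal fitting relative to DMSO.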
# [7] = ATG_NF_kB_CIS: Attagene CIS-FACTORIAL HepG2 Assay for human Nuclear Factor Kappa B (NF-kB) (AID 2282991); details: HepG2 Attagene cis-factorial NF-kB reporter mRNA; actives raise or lower the signal
# Method in brief: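 DMSO served as negative control and baseline for bidirectional curve fitting. Transiently transfected HepG2 cells were dosed for 24 h, then reporter transcripts were measured by RT-PCR with capillary electrophoresis detection.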
# [8] = ATG_NRF2_ARE_CIS: Attagene CIS-FACTORIAL HepG2 Assay for human Nuclear Factor Erythroid 2 Related Factor 2 (NFR2) response to Antioxidant Response Elements (ARE) (AID 2282992); details: HepG2 Attagene ARE/NRF2 reporter, transcription factor activity; actives raise or lower the signal;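 for AC50: reporter mRNA level measured by RT-PCR and capillary electrophoresis fluorescence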
# Method in brief: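 Transient MRTU transfection of HepG2; 24 h compound exposure; TriZol RNA, RT with oligo(dT), PCR, 6-FAM primer extension, HpaI cut, CE. Bidirectional fit vs DMSO.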
# [9] = ATG_Oct_MLP_CIS: Attagene CIS-FACTORIAL HepG2 Assay for human Octamer-Binding Transcription Factor (Oct) (AID 2282993); details: HepG2 Attagene cis-factorial Oct reporter, mRNA; actives raise or lower the signal
# Method in brief: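 Multiplexed cis-reporter assay in human liver HepG2 cells, 24 h incubation. Reporter RNA amplified and labelled, then resolved by capillary electrophoresis; DMSO serves as negative control and baseline.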
# [10] = target: Cellular tumor antigen p53 (Homo sapiens) (UniProt P04637); assay: ATG_p53_CIS: Attagene CIS-FACTORIAL HepG2 Assay for human p53 Transcription Factor (AID 2282994); details: HepG2 p53 cis-element reporter, Attagene mRNA; actives raise or lower the signal
# Method in brief: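 HepG2, transient MRTU transfection (cis promoter elements, endogenous TFs); 24 h dosing; RNA isolation, RT-PCR, 6-FAM primer extension, HpaI digest, CE fluorescence; bidirectional fit vs DMSO.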
# [11] = target: Hepatocyte nuclear factor 4-alpha (Homo sapiens) (UniProt P41235); assay: ATG_HNF4a_TRANS: Attagene TRANS-FACTORIAL HepG2 Assay for human Hepatocyte Nuclear Factor 4 alpha (HNF4a) (AID 2282982; active = hit-call score of the fitted dose curve at least 0.9, where 1 is the maximum); details: HepG2 HNF4a transactivation reporter, mRNA readout
# Method in brief: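 Readout is fluorescent reporter-transcript fragments resolved by capillary electrophoresis after RT-PCR from HepG2 cells dosed for 24 h. Cells carried transfected GAL4-UAS reporter constructs measuring exogenous NR-GAL4 chimera activity; DMSO served as baseline.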
# [12] = target: Oxysterols receptor LXR-beta (Homo sapiens) (UniProt P55055); assay: ATG_LXRb_TRANS: Attagene TRANS-FACTORIAL HepG2 Assay for human Liver X Receptor beta (LXRb) (AID 2282981; active = hit-call score of the fitted dose curve at least 0.9, where 1 is the maximum); details: HepG2 Attagene TRANS GAL4-LXRb reporter, mRNA
# Method in brief: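 Transient transfection HepG2 (multiplexed RTUs, GAL4-UAS); NR-Gal4 chimera; 24 h exposure; RNA → RT-PCR → 6-FAM primer extension → HpaI → CE; increase vs DMSO.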
# [13] = ATG_M_32_TRANS: Attagene TRANS-FACTORIAL HepG2 Assay for M32 Transcription Factor (Internal Marker) (AID 2282984; active = hit-call score of the fitted dose curve at least 0.9, where 1 is the maximum;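 note: transcript level of a background control reporter unit measured by RT-PCR and capillary electrophoresis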); details: HepG2 Attagene TRANS M32 internal marker reporter
# Method in brief: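 Measures reporter mRNA induction in human HepG2 liver cells after 24 h chemical treatment. Transcripts from transiently transfected GAL4-UAS reporter units are amplified, fluorescently labelled and sized by capillary electrophoresis; gain of signal relative to DMSO.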
# [14] = BSK_3C_TissueFactor: BioMAP Diversity Plus: 3C Assay for Tissue Factor Biomarker Activity (AID 2282997); details: BioMAP 3C HUVEC, tissue factor biomarker readout; actives raise or lower the signal
# Method in brief: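 Human vascular primary cells (umbilical vein endothelium) received test chemical; Tissue Factor was determined by ELISA at 24 h, and both gain and loss of signal versus DMSO were fitted.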
# [15] = BSK_3C_uPAR: BioMAP Diversity Plus: 3C Assay for Urokinase-type plasminogen activator receptor (uPAR) Biomarker Activity (AID 2282998); details: BioMAP 3C HUVEC, uPAR biomarker ELISA; actives raise or lower the signal
# Method in brief: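 Dose primary human umbilical vein endothelial cells, incubate 24 h, measure cell-surface uPAR by ELISA, then fit the signal in both directions against the DMSO negative control.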
# [16] = BSK_3C_VCAM1: BioMAP Diversity Plus: 3C Assay for Vascular cell adhesion molecule 1 (VCAM1) Biomarker Activity (AID 2282999); details: BioMAP 3C HUVEC, VCAM1 ELISA, cytokine-stimulated; actives raise or lower the signal
# Method in brief: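 Endothelial cells from human umbilical vein are treated with test chemical. At 24 h, VCAM-1 is measured by ELISA, and responses in either direction are fitted relative to DMSO.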
# [17] = BSK_4H_Eotaxin3: BioMAP Diversity Plus: 4H Assay for Eotaxin 3 Biomarker Activity (AID 2283000); details: primary human endothelial cells (HUVEC); actives raise or lower the signal
# Method in brief: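 Readout is Eotaxin-3 (CCL26) level by ELISA in primary human umbilical vein endothelial cells harvested 24 h after chemical exposure; activity fitted in both directions against DMSO control.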
# Myc proto-oncogene protein (Homo sapiens), sequence (P01106 whole entry, looked up): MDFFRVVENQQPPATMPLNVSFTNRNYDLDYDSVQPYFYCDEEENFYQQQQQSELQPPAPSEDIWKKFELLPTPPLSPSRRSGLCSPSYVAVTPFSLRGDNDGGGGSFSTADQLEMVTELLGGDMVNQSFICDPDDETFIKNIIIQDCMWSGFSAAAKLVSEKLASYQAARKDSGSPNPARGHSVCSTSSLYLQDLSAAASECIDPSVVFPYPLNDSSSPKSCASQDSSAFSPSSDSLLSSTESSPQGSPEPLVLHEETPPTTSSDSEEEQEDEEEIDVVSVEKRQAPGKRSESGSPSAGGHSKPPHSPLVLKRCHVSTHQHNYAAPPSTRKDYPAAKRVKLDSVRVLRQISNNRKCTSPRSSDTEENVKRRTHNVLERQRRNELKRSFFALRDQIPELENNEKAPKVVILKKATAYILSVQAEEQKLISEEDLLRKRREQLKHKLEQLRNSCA
# Transcriptional activator Myb (Homo sapiens), sequence (P10242 whole entry, looked up): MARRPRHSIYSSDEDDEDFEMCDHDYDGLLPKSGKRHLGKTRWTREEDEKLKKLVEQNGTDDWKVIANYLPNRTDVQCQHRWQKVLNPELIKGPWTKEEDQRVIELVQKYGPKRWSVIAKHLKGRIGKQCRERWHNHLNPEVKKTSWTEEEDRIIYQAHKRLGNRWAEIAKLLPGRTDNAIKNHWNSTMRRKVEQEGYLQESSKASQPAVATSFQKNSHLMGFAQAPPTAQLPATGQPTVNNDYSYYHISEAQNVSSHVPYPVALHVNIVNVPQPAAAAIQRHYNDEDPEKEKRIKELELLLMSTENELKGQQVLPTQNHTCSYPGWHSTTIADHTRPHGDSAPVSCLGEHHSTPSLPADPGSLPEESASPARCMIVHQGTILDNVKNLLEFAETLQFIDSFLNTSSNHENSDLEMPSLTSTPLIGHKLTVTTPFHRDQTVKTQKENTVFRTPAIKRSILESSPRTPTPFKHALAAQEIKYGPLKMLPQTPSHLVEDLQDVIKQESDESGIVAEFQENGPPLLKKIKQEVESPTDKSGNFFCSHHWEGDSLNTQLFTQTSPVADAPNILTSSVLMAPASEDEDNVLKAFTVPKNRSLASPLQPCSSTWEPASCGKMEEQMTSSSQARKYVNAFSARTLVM
# Cellular tumor antigen p53 (Homo sapiens), sequence (P04637 whole entry, looked up): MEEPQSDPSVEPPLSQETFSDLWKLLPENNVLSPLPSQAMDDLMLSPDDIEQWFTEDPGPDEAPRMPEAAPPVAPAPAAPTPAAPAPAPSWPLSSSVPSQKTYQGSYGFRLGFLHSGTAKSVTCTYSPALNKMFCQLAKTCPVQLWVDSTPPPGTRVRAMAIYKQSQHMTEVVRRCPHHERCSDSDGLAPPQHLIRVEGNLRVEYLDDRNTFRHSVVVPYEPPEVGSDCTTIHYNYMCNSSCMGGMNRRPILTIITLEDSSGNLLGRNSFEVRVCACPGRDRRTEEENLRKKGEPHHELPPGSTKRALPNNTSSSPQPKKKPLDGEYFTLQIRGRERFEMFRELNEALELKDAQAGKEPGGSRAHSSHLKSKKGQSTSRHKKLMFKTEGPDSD
# Nuclear respiratory factor 1 (Homo sapiens), sequence (Q16656 whole entry, looked up): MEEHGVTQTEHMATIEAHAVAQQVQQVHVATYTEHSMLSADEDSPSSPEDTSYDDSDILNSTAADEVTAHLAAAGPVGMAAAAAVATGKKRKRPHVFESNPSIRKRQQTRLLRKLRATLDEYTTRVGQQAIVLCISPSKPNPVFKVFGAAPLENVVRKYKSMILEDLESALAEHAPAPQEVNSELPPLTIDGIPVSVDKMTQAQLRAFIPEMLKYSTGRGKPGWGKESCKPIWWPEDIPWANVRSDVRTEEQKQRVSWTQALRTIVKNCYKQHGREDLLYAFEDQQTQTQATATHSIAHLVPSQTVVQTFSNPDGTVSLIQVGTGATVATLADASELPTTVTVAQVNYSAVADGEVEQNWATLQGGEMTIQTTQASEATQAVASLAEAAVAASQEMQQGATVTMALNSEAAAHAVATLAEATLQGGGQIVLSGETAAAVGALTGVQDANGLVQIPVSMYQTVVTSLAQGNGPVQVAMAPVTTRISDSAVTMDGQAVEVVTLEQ
# Nuclear receptor subfamily 4 group A member 2 (Homo sapiens), sequence (P43354 whole entry, looked up, the tested form may be a part): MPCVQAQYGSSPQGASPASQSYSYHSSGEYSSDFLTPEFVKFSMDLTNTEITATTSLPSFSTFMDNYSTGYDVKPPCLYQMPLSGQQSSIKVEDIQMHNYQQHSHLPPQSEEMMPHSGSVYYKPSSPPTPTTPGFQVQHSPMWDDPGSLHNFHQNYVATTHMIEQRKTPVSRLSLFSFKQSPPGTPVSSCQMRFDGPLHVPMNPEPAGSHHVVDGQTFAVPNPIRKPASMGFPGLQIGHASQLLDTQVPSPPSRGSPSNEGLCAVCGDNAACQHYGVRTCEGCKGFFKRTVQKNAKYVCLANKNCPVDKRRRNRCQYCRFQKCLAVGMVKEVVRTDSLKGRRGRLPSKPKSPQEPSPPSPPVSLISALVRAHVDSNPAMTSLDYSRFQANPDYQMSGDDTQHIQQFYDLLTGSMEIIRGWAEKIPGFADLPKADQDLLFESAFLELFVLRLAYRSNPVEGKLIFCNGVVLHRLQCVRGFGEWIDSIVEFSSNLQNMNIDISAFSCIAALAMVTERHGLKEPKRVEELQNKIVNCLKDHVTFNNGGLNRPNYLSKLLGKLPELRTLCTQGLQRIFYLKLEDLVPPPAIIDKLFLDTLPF
# Hepatocyte nuclear factor 4-alpha (Homo sapiens), sequence (P41235 whole entry, looked up, the tested form may be a part): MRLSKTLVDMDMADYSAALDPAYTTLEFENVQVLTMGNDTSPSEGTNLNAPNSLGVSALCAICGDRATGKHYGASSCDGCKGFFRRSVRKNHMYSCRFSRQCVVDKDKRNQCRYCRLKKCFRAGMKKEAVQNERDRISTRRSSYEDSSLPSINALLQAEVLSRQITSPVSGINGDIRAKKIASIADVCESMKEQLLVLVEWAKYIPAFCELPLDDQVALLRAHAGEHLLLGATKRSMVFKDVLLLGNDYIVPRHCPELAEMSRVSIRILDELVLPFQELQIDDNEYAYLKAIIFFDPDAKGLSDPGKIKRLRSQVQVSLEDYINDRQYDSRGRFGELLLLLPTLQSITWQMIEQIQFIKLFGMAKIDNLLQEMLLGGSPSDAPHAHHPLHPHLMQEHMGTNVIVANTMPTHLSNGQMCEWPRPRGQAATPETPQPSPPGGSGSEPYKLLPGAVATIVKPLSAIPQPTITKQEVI
# Oxysterols receptor LXR-beta (Homo sapiens), sequence (P55055 whole entry, looked up, the tested form may be a part): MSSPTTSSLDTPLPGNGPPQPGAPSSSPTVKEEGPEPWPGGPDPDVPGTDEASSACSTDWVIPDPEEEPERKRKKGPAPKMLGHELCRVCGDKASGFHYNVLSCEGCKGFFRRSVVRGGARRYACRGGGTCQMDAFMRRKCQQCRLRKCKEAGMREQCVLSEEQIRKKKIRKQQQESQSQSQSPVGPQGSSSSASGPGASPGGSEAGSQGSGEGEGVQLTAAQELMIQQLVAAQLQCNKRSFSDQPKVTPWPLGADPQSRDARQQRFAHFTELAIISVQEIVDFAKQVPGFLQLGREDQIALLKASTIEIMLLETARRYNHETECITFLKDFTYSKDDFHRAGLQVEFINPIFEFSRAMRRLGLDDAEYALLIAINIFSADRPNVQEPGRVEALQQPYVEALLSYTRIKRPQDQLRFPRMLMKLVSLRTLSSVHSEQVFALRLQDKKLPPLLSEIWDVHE
structure (smiles),measurement,setting,value
C[N+](C)(C)CCCCCC[N+](C)(C)C,outcome,[1],inactive
same,outcome,[2],inactive
same,outcome,[3],inactive
same,outcome,[4],inactive
same,outcome,[5],inactive
same,outcome,[6],inactive
same,outcome,[7],inactive
same,outcome,[8],inactive
same,outcome,[9],inactive
same,outcome,[10],inactive
Cc1c(Cl)cccc1[N+](=O)[O-],outcome,[11],inactive
same,outcome,[3],inactive
same,outcome,[4],inactive
same,outcome,[5],inactive
same,outcome,[6],inactive
same,outcome,[7],inactive
same,outcome,[8],inactive
same,outcome,[9],inactive
same,outcome,[10],inactive
CS(C)=O,outcome,[3],inactive
same,outcome,[5],inactive
same,outcome,[6],inactive
same,outcome,[8],inactive
same,outcome,[9],inactive
same,outcome,[10],inactive
CC(C)(C)c1ccc(C(=O)O)cc1,outcome,[3],inactive
same,outcome,[4],inactive
same,outcome,[5],inactive
same,outcome,[6],inactive
same,outcome,[8],inactive
same,outcome,[9],inactive
same,outcome,[10],inactive
CCC(=O)O[C@@H]1C[C@H]2CC[C@]1(C)C2(C)C,outcome,[12],inactive
same,outcome,[13],inactive
same,outcome,[3],inactive
same,outcome,[4],inactive
same,outcome,[5],inactive
same,outcome,[6],inactive
same,outcome,[7],inactive
same,outcome,[8],inactive
same,outcome,[9],inactive
same,outcome,[10],inactive
CCOc1ccc(NC(=O)CC(C)O)cc1 (configuration not stated),outcome,[11],inactive
same,outcome,[2],inactive
same,outcome,[3],inactive
same,outcome,[5],inactive
same,outcome,[6],inactive
same,outcome,[7],inactive
same,outcome,[8],inactive
same,outcome,[9],inactive
same,outcome,[10],inactive
Cc1ccc2c(c1)C(=O)OC2=O,outcome,[13],inactive
same,outcome,[3],inactive
same,outcome,[4],inactive
same,outcome,[5],inactive
same,outcome,[6],inactive
same,outcome,[8],inactive
same,outcome,[9],inactive
same,outcome,[10],inactive
CC(=O)Nc1ccc(C(=O)CCl)cc1,outcome,[11],inactive
same,outcome,[1],inactive
same,outcome,[2],inactive
same,outcome,[3],inactive
same,AC50,[5],8.18 µM (active)
same,outcome,[6],inactive
same,AC50,[8],0.41 µM (active)
same,outcome,[9],inactive
same,outcome,[10],inactive
same,AC50,[14],9.37 µM (active)
same,AC50,[15],9.48 µM (active)
same,AC50,[16],6.27 µM (active)
same,AC50,[17],6.53 µM (active)
CC(C)CCCCCCc1ccc(OCCOCCO)cc1,outcome,[1],inactive
same,outcome,[3],inactive
same,outcome,[4],inactive
same,outcome,[5],inactive
same,outcome,[6],inactive
same,outcome,[7],inactive
same,outcome,[8],inactive
same,outcome,[9],inactive
same,outcome,[10],inactive
CCCCC1(COC(=O)CCC(=O)O)C(=O)N(c2ccccc2)N(c2ccccc2)C1=O,outcome,[1],inactive
same,outcome,[2],inactive
same,outcome,[3],inactive
same,outcome,[4],inactive
same,outcome,[5],inactive
same,outcome,[6],inactive
same,outcome,[8],inactive
same,outcome,[9],inactive
same,outcome,[10],inactive
CCCC(=O)OCCc1ccccc1,outcome,[1],inactive
same,outcome,[2],inactive
same,outcome,[3],inactive
same,outcome,[4],inactive
same,outcome,[5],inactive
same,outcome,[6],inactive
same,outcome,[8],inactive
same,outcome,[9],inactive
same,outcome,[10],inactive
CC1CC(O)CC(C)(C)C1 (configuration not stated),outcome,[13],inactive
same,outcome,[3],inactive
same,outcome,[5],inactive
same,outcome,[6],inactive
same,outcome,[7],inactive
same,outcome,[8],inactive
same,outcome,[9],inactive
same,outcome,[10],inactive
O=C(O)c1cccnc1C(=O)O,outcome,[11],inactive
same,outcome,[13],inactive
same,outcome,[3],inactive
same,outcome,[4],inactive
same,outcome,[5],inactive
same,outcome,[6],inactive
same,outcome,[7],inactive
same,outcome,[8],inactive
same,outcome,[9],inactive
same,outcome,[10],inactive
OC[C@H]1O[C@@H]2O[C@H]3[C@H](O)[C@@H](O)[C@@H](O[C@H]4[C@H](O)[C@@H](O)[C@@H](O[C@H]5[C@H](O)[C@@H](O)[C@@H](O[C@H]6[C@H](O)[C@@H](O)[C@@H](O[C@H]7[C@H](O)[C@@H](O)[C@@H](O[C@H]8[C@H](O)[C@@H](O)[C@@H](O[C@H]9[C@H](O)[C@@H](O)[C@@H](O[C@H]1[C@H](O)[C@H]2O)O[C@@H]9CO)O[C@@H]8CO)O[C@@H]7CO)O[C@@H]6CO)O[C@@H]5CO)O[C@@H]4CO)O[C@@H]3CO,outcome,[11],inactive
same,outcome,[3],inactive
same,outcome,[4],inactive
same,outcome,[5],inactive
same,outcome,[6],inactive
same,outcome,[7],inactive
same,outcome,[9],inactive
COCCOC(=O)c1ccccc1C(=O)OCCOC,outcome,[12],inactive
same,outcome,[1],inactive
same,outcome,[4],inactive
same,outcome,[5],inactive
same,outcome,[6],inactive
same,outcome,[8],inactive
same,outcome,[9],inactive
same,outcome,[10],inactive

# Source: PubChem BioAssay (EPA / NIEHS)
